# This is one part of a sample in which hits are shown more often than they occur.
# Dicer processing = human Dicer pre-microRNA cleavage inhibition; Q9UPY3; cat-ELCCA pre-miR-21 Dicer processing, chemiluminescence; active compounds read high; z-score at 25 µM; 47,000 tested, 6% active; AID 1347074; in the data active = z-score above about 3, passing the limit was not always enough;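 note: plate controls were vehicle for no effect and no enzyme for full effect; higher signal means more uncleaved substrate so more Dicer inhibition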
# Active calls of the source: *.
SMILES,Dicer processing
Cc1onc(-c2ccccc2)c1C(=O)NC1CCSC1=O (stereo not drawn),-0.7
CCc1ccn2cc(-c3ccc(C)cc3)nc2c1,1.6
COC(=O)c1cn(Cc2ccc(C(F)(F)F)cc2)cc(F)c1=O,0.44
CN(C)c1ccc(O)c2c1CC1CC3[C@@H](N(C)C)C(=O)C(C(N)=O)=C(O)[C@]3(O)C(=O)C1=C2O (stereo partly drawn),6.1*
CC1(C)CC(=O)C2=C(C1)NC1=C(C(=O)c3ccccc31)C2c1ccc([N+](=O)[O-])o1 (stereo not drawn),5.5*
COc1cc(S(=O)(=O)n2ccnc2)ccc1Br,-0.02
CC(C)(C)c1ccc(NC(=O)NC2CCCc3ccccc32)cc1 (stereo not drawn),1.4
COC(=O)C1=NOC2C(=O)N(c3ccc(Br)cc3)C(=O)C12 (stereo not drawn),0.81
Cc1onc(-c2ccccc2Cl)c1C(=O)N1CCOC(c2ccccc2)C1C (stereo not drawn),-0.25
Cc1cccc(N2C(=O)C3ON(c4ccccc4)C(c4cccs4)C3C2=O)c1 (stereo not drawn),1.1
c1ccc(CN2CCC(N3CCN(C4CCCCC4)CC3)CC2)cc1,0.42
CN(C)/C=C/C(=O)c1csc2ccccc12,3.5*
O=C(N/N=C/c1ccc(Cl)c(Cl)c1)N/N=C/c1ccc(Cl)c(Cl)c1,-2.8
CCOC(=O)C(=CNc1nc2ccc(F)cc2s1)C(=O)OCC,0.63
CC(C)CNc1nc(Oc2ccc(=O)n(C)n2)nc(N2CCOCC2)n1,1.6
Cc1nc(C)c(-c2csc(Nc3ccc(O)cc3C)n2)s1,1.1
O=C(CSc1nc(C(F)(F)F)cc(=O)[nH]1)c1ccc(Cl)cc1,-1.2
O=C(CN1CCCc2ccccc21)N1CCc2ccccc21,-4.1
COc1ccc(C(=O)CC(=O)c2ccc(C(C)(C)C)cc2)cc1,-0.14
COc1cc(CN2CCN(Cc3ccco3)CC2)cc(OC)c1,0.39
COC(=O)c1sc(N2C(=O)c3oc4ccccc4c(=O)c3C2c2ccc(C)cc2)nc1C (stereo not drawn),-0.77
CCOC(=O)c1c(-c2cccs2)nn(-c2ccc([N+](=O)[O-])cc2)c1-c1ccccc1,0.29
O=C(O)CSCC(=O)NCCNc1nccc(C(F)(F)F)n1,1.6
O=c1[nH]c2ccccc2c(O)c1-c1ccccc1,0.27
COc1ccccc1CN[C@@H]1CCCN[C@@H]1c1ccccc1,-0.14
SMILES,Dicer processing
NNC(=S)Nc1cccc(Cl)c1,2.9
N#CC(C#N)C(CC(=O)c1ccccc1)c1ccccc1 (stereo not drawn),4.2*
CCOC(=O)c1c(Nc2ccccc2C(F)(F)F)sc(C(=O)c2ccc(Cl)cc2)c1N,-6.2
CCCCC(=O)N(c1ccc2oc(=O)sc2c1)S(=O)(=O)c1ccccc1,-0.63
Nc1nc2nc(-c3ccc(OCc4ccccc4)cc3)cc(C(F)(F)F)n2n1,0.12
Cc1ccc2cc(-c3noc(-c4ccco4)n3)c(=O)[nH]c2c1,-1.2
CC(C)CCC(O)(CCN1CCCCC1)c1ccccc1 (stereo not drawn),2.1
COc1ccc(O)c(C2=NN3C(C2)c2cccc(OC)c2OC3c2cccc(O)c2)c1 (stereo not drawn),5.1*
CC(C)c1ccc2nc(-c3ccc(N)cc3)[nH]c2c1,19*
CCOc1cc(C2c3c(oc4ccccc4c3=O)C(=O)N2c2ccccn2)ccc1O (stereo not drawn),2.7
CN(C)CCCNC(=O)Cn1cnc2c1c(=O)n(C)c(=O)n2C,1.5
Cn1c(-c2ccc(Cl)cc2)cnc1NCc1ccc(F)cc1F,3.3*
O=C(O)C1C2C=CC(C2)C1C(=O)N1CCc2ccccc21 (stereo not drawn),2.5
O=C(Nc1ccc(F)cc1F)NC1Cc2ccccc2C1,-0.24
O=S(=O)(Cc1ccc(Cl)c(Cl)c1)c1cccs1,-2
CCOC(=O)N/N=C/c1c(O)ccc2ccccc12,0.86
CC1=C(C(=O)Nc2ccc(C)cn2)C(c2cccc(Br)c2)C2=C(CC(C)(C)CC2=O)N1 (stereo not drawn),1.3
COC(=O)C1=C(C(=O)OC)SC(=C2C(=S)C(C)(C)N(C(C)=O)c3ccc(OC)cc32)S1,-0.14
O=C(OCCOCCN=C1NS(=O)(=O)c2ccccc21)c1ccc(F)cc1,-0.02
CSc1nn(-c2ccccc2)cc1-c1noc(-c2cccs2)n1,0.31
CCO/C=N\C1=C(C#N)C(c2ccc(OC)cc2)c2ccc3ccccc3c2O1 (stereo not drawn),0.62
O=C1NC(=O)C2C1Sc1[nH]c(=O)sc1C2c1ccco1 (stereo not drawn),-2.1
CC12CN3CC(C)(CN(C1)C3c1ccc([N+](=O)[O-])o1)C2 (stereo not drawn),0.27
CCC1C2=C(CC(C)(C)CC2=O)Nc2c1c(C)nn2-c1ccccc1 (stereo not drawn),-2.6
Cc1cc(=S)nc(-c2ccccn2)[nH]1,6.9*
SMILES,Dicer processing
COc1ccc(OCc2nnc3n2N=C(c2ccc(OC)cc2)CS3)cc1,5.2*
CCOc1ccc(Nc2nc(N)c3ccccc3n2)cc1,0.97
O=C(CCn1nnc(-c2cccc(Cl)c2Cl)n1)N/N=C/c1ccccc1Cl,3.2*
COc1cc(C2C3=C(CC(C)(C)CC3=O)NC3=C2C(=O)CC(C)(C)C3)cc(Br)c1OC,-2.1
CSc1nc(C)c2cc(C)oc2n1,4.3*
Oc1ccccc1-c1nc(NC2CCCCC2)c2ccccc2n1,1.1
COc1ncnc(NS(=O)(=O)c2ccc(N)cc2)c1OC,-0.33
Cc1cc(C)c(S(=O)(=O)Nc2cccc(-c3cn4ccccc4n3)c2)c(C)c1,3.7*
Cc1ccc(N2C(=O)C3ON(c4ccccc4)C(c4ccccc4O)C3C2=O)cc1 (stereo not drawn),0.87
O=C(Nc1c(Cl)cccc1Cl)N1CCOC12CCCCC2,0.72
CCOC(=O)C1=C(C)NC2=C(C(=O)CC(c3ccccc3)C2)C1c1ccc(C)o1 (stereo not drawn),1.2
CCOC(=O)C1=C(N)Oc2ccc3ccccc3c2C1c1cccc(O)c1 (stereo not drawn),3.5*
Cc1csc(NS(=O)(=O)c2ccc(Cl)cc2)c1-c1nc2ccccc2s1,4.2*
CCCc1cnc(N2CCN(S(C)(=O)=O)CC2)nc1,3.5*
CCOCCOC(=O)C1=C(C)NC2=C(C(=O)CC(c3ccccc3)C2)C1c1ccccc1OCC (stereo not drawn),2.6
CCCCOC(=O)Nc1nc2ccccc2s1,16
COc1ccc(-n2nnnc2SCC(=O)Nc2nccs2)cc1,-0.09
COc1ccc(C2/C(=C(\O)c3ccc(Cl)cc3)C(=O)C(=O)N2c2nccs2)cc1 (stereo not drawn),0.1
COc1ccc(C2CC(=O)c3cnn(-c4nc(C)cc(C)n4)c3C2)cc1OC (stereo not drawn),-0.72
O=c1cc(CSc2ccc(Cl)cc2)nc2nc[nH]n12,4.4*
